Measured values as given in the OligoGym collection.

Target: FANCG
Assay: pooled miR-30 sensor sort-seq; sequence = guide strand
Settings: shRNA
Note: reference of the scale not given here.

Sequence | sensor-assay potency score (higher = more potent)
TTGGGCACCCAGTTGAACCCAG | -0.577
ATAGCTTTCTAGGTACAGGGGG | 0.363
AAGTACAACAGTGCTCTCTGTG | 0.113
TTGCAGACTATGGAGGAGCCCT | -1.08
ATAGAGTCAAGGCATCTTGGGC | -0.699
TTCTACCTCAATGAGAAACTGC | -0.153
TAGCAGCTCCAGACTCTCCAGC | -0.96
TAGTAATTCTACCTCAATGAGA | -0.931
TGTGTCTCCAGCACTCTCTCTA | 0.116
TAGGCTCCGCTGGATATCCTGG | -1.03
AGTAAGTGTCTCGATTACCTGG | -1.17
TAAGTGTCTCGATTACCTGGGC | -0.142
TGCTGTGTACACCTGGACCAAC | -1.61
TTGGCCTGTCGAACGAGCCGGT | -0.452
TAAATTCACTAATTGCCACTTT | 0.314
TTTTCTGGCATCTTCCCACAGC | -0.807
TTGGGTAGCAGAGATGATGTGC | 0.442
TACCTCAATGAGAAACTGCGGG | -0.383
TACAACAGTGCTCTCTGTGGAT | -0.172

Target: FANCL
Assay: as above
Settings: shRNA

Sequence | sensor-assay potency score (higher = more potent)
TTCTCTGTTGTACTATTCGATG | -1.72
TTAGTGATTCTATTGCTGCCAA | 0.323
TAATAATCTTGCATTCTTCAGT | -0.383
TAAGGTGGAAGTCTCTTCCCTG | 0.0592
TAGATCAGGAGAGTGCTGCATT | -0.0519
TTATGGAAACATTATTACCTAA | -1.18
TAATCTTGCATTCTTCAGTTGT | 0.333
TAAAACTCTGTCTACTAGTTAG | -1.39
TTAGTGAAGAGACAAACGCAGA | -1.17
TACAATATGGACATTCACCAAA | -0.784
TTCTGCAGGATACTTTGCCTTC | -0.558
TTACCTAATGCAATTCTGCGTG | -0.355

Target: FASN
Assay: as above
Settings: shRNA

Sequence | sensor-assay potency score (higher = more potent)
TACTTTCCCGTCGCATACCTGG | -1.06
TTCTTTGATGCACTGTCCCCTC | -0.75
TTGTTGACATTGTACTCGGCGG | -1.03
ATAGGTGACTTCCAGCAGCAGC | -1.01
TTCTCTGACACCTCGAAGGCAC | -0.474
TTGAGCTGAAGCCTGCAGGCAG | -0.315
TAGGTGGGGATGCTGAGCCGGG | -1.21
TTCATAGGTGACTTCCAGCAGC | -0.213
TTTCTCACAGATACGCTCCATG | -0.419
